TexasRed fluor: Texas Red fluorescence interference in TRb-SRC2 counter-screen; TRb/SRC2 Texas Red total fluorescence interference; Potency, µM (titrated, usually from 106 µM), without a hit: top-dose fluorescence change, negative = quenching; 280,000 tested, 0.29% active; active means well fitted curve in either direction with a large enough effect; inconclusive means small, poorly fitted or top-dose-only effect; further: on the % scale 0 is the no-effect control and ±100 the full control effect
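Human TRβ ligand-binding domain (0.6 uM) and Texas Red SRC2 peptide (20 nM) in Tris buffer with 1 uM T3 and 5% DMSO were incubated with pinned compound for 5 hr at ambient temperature. Total fluorescence was computed as S + 2P (555/632 nm).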
ERG-DNA inh: ERG Ets/DNA interaction inhibition | P11308 | fluorescence polarization, His-ERG Ets domain / labelled DNA | Potency, µM (titrated, usually from 76.9 µM), without a hit: at the highest dose FP activity, negative = inhibition, hits mostly inhibitors | 370,000 tested, 0.028% active | AID 624246; active means well fitted inhibition curve with a large enough effect in the polarisation, with a control signal flat; inconclusive means small, poorly fitted or top-dose-only effect, or effect the other way, or a change in a side signal; inactive means no such curve, though single readings can be large or run the other way; the % refers to the polarisation;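 further: polarization taken with two DNA probes labelled with fluorescein and Texas red; % of control where 0% means no effect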
Target sequence (P11308 whole entry, looked up, the tested form may be a part): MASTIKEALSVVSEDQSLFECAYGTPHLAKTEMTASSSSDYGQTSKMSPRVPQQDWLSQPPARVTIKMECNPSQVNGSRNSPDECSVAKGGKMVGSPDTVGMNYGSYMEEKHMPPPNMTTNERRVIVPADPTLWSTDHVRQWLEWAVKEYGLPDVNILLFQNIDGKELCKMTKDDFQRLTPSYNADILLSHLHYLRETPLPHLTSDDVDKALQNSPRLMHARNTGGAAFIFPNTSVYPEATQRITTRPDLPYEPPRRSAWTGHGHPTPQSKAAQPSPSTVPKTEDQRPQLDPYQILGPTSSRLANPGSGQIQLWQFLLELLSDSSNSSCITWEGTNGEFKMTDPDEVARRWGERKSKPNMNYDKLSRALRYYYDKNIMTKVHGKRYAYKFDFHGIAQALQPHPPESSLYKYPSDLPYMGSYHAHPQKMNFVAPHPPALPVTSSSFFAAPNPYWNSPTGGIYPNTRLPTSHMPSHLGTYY
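His-tagged ERG Ets domain (1 uM in the protein solution; 300mM KCl, 50mM Tris-HCl, 1mM EDTA, 1mM DTT, pH 7.5) received compound, then a probe mix of 5 nM fluorescein-DNA and 100nM Texas-615-DNA. Fluorescence polarization was read for both dyes.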
TRb-SRC2 inh: TRbeta-SRC2 interaction inhibition; P10828; TRbeta-SRC2 peptide binding, fluorescence polarization; receptor liganded with 1 µM T3; Potency, µM (top dose mostly 106 µM), without a hit: at the highest dose activity change, negative = inhibition, most hits filed as inhibitors; 280,000 tested, 0.065% active; AID 1469;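 further: plate controls were bound peptide for no effect and peptide without receptor for full effect; nearly all actives have a fitted effect of over 50% in size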
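TRb LBD 0.6 uM + Texas Red SRC2 peptide 20 nM, 1 uM T3, Tris buffer w/ 5% DMSO; compound pinned, 5 h RT; FP read ex 555/em 632; normalized to unbound and bound controls.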
GoLoco inh red: blocks human Gai1 binding to RGS12 GoLoco peptide, red readout | P63096 | Gai1:RGS12 GoLoco peptide FP, rhodamine, 10 min | Potency, µM (top dose mostly 61.6 µM), for inactives: at the highest dose activity, negative = inhibition, most hits filed as inhibitors | 230,000 tested, 0.44% active; active means well fitted inhibition curve with a large enough effect, not every such curve was filed as active; inactive means no such curve, though single readings can be large or run the other way; further: on the % scale 0 is the no-effect control and ±100 the full control effect; nearly all actives have a fitted effect of over 30% in size
RECQ1 inh-1: RECQ1 (human) helicase inhibition; 240,000 tested, 0.54% active; Potency, µM (top dose mostly 57.3 µM), inactives show top-dose activity, negative = inhibition, hits mostly inhibitors; RECQ1 DNA unwinding, red fluorescence kinetic read; AID 2549; P46063;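 further: plate controls were vehicle for no effect and no enzyme for full effect; nearly all actives have a fitted effect of over 30% in size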
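RECQ1T1 50 nM; forked duplex (20 bp + 30-nt ss tails) 200 nM, ATP 2 mM final; pH 8.0, 2 mM MgCl2, 2.5 ug/ml poly(dI-dC); 15 min compound preincubation; discontinuous kinetic read over 2 h at RT.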
BLM inh: inhibitors of human Bloom syndrome helicase BLM; P54132; recombinant BLM DNA unwinding, fluorescence dequenching; Potency, µM (highest dose often 56.1 µM), for the others: at the highest dose activity change, negative = inhibition, hits mostly inhibitors; 350,000 tested, 0.2% active; AID 2528;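 further: plate controls were vehicle for no effect and no enzyme for full effect; nearly all actives have a fitted effect of over 35% in size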
RECQ1 conf: confirmation of human RECQ1 helicase inhibitors | Potency, µM (doses to about 229 µM), without a hit: at the highest dose activity change, negative = inhibition, hits mostly inhibitors | AID 2708 | RECQ1 helicase DNA unwinding, fluorescence | 610 tested, 28% active | shares compounds with RECQ1 inh-1; further: on the % scale 0 is the no-effect control and ±100 the full control effect; nearly all actives have a fitted effect of over 45% in size
ADP FP counter: displaces ADP in a fluorescence polarization counter-screen for RECQ1 hits; shares compounds with RECQ1 inh-1; ADP fluorescence polarization displacement counterscreen; Potency, µM (highest dose often 228 µM), for inactives: top-dose activity change, negative = inhibition, most hits filed as inhibitors; 530 tested, 27% active; AID 2711; further: on the % scale 0 is the no-effect control and ±100 the full control effect; nearly all actives have a fitted effect of over 45% in size
RECQ1 inh-2: confirmation of human RECQ1 helicase inhibitors; shares compounds with RECQ1 inh-1; recombinant RECQ1 DNA unwinding, red fluorescence; Potency, µM (highest dose often 119 µM), without a hit: at the highest dose activity, negative = inhibition, hits mostly inhibitors; 1,100 tested, 15% active; AID 504841; further: on the % scale 0 is the no-effect control and ±100 the full control effect; nearly all actives have a fitted effect of over 50% in size
Numbers without * were called inactive; [ ] = remark or other dose. Compounds with a hit are over-represented: about 0.71% of the library has one in this group of screens. Unless noted, the call rests on the fitted dose curve; in most records, active means well fitted curve in the direction sought with a large enough effect; inconclusive means small, poorly fitted or top-dose-only effect, or another doubt; inactive means no such curve, though single readings can be large; an effect the other way counts as inactive or inconclusive. Potency means the concentration at half of the fitted maximal effect.

`C[C@H](NC(=O)CNC(=O)[C@@H](NC(=O)[C@H](Cc1ccccc1)NC(=O)CNC(=O)CNC(=O)[C@@H](N)Cc1ccccc1)[C@@H](C)O)C(=O)N[C@@H](CCCN=C(N)N)C(=O)N[C@@H](CCCCN)C(=O)N[C@@H](CO)C(=O)N[C@@H](C)C(=O)N[C@@H](CCCN=C(N)N)C(=O)N[C@@H](CCCCN)C(N)=O` gave TexasRed fluor 3%, TRb-SRC2 inh 0%, RECQ1 inh-1 10% and BLM inh 24%.
O=C(N/N=C/c1ccc(O)c(O)c1)c1ccc(CSc2cccc3cccnc23)cc1 was read as TexasRed fluor -6%, ERG-DNA inh -5%, TRb-SRC2 inh 4%, GoLoco inh red -3%, RECQ1 inh-1 11µM*, BLM inh -19%, RECQ1 conf -14%[114 µM] and ADP FP counter 18%[91.9 µM].
COc1ccc(Cl)cc1NC(=O)CN1C(=O)C(C)(C)c2cc(S(=O)(=O)N3CCCCC3)ccc21 was read as TexasRed fluor -15%, ERG-DNA inh -6%, TRb-SRC2 inh 4% and BLM inh -11%.
`CCCC(=Nc1ccccc1)C1=C(O)C(C(=O)OC)C(C)(C)CC1=O` (configuration not stated) gave TexasRed fluor -5%, TRb-SRC2 inh -7%, GoLoco inh red -11%, RECQ1 inh-1 0% and BLM inh 0%.
For CCOCCOCCOC(C)=O the results were TexasRed fluor -5%[201 µM] and TRb-SRC2 inh 6%[201 µM].
O=C1NN(c2cccc(Br)c2)C(=O)/C1=C/c1ccc(-c2cc([N+](=O)[O-])ccc2O)o1 was read as TexasRed fluor -6%, ERG-DNA inh 2%, TRb-SRC2 inh -1%, GoLoco inh red 84%, RECQ1 inh-1 20µM*, BLM inh -17% and RECQ1 conf 63µM*.
O=C(NCCc1ccccc1)c1cc(Nc2ccccc2)nc2ccccc12 was read as TexasRed fluor -1%, ERG-DNA inh 0%, TRb-SRC2 inh -6% and BLM inh -7%.
Screening COc1ccc(CCNC(=O)c2ccc(Cn3c(SCc4ccccc4)nc4cccnc43)cc2)cc1 returned TexasRed fluor -5%, ERG-DNA inh 12%, TRb-SRC2 inh 10% and BLM inh -6%.
For O=C(CSc1ncnc2sc3c(c12)CCCC3)c1ccccc1 the results were TexasRed fluor 0%, ERG-DNA inh -12%, TRb-SRC2 inh 13%, GoLoco inh red 16%, RECQ1 inh-1 -1% and BLM inh -1%.
CCN(CC)c1ccc2c(Cl)cc(=O)oc2c1 was read as TexasRed fluor 27%, ERG-DNA inh 0%, TRb-SRC2 inh -27%, GoLoco inh red 145%, RECQ1 inh-1 -24% and BLM inh -3%.
For C=CC(=O)OCC(C)OCC(C)OCC(C)OC(=O)C=C (configuration not stated) the results were TexasRed fluor -2%[201 µM] and TRb-SRC2 inh -3%[201 µM].
For CSc1nc(C)cc(Nc2cccc(C(=O)O)c2)n1 the results were TexasRed fluor 6%, ERG-DNA inh -2%, TRb-SRC2 inh 0% and BLM inh 2%.
For COC(=O)c1ccc2c(c1)nc(C)n2CCO the results were TexasRed fluor 10%, ERG-DNA inh -1%, TRb-SRC2 inh -11%, GoLoco inh red 0%, RECQ1 inh-1 0% and BLM inh -9%.
`CC1/C=C/C=C/C=C/C=C/C=C/C=C/C=C/C(OC2OC(C)C(O)C(N)C2O)CC2O[C@@](O)(CC(O)CC(O)C(O)CCC(O)CC(O)CC(=O)OC(C)[C@H](C)C1O)CC(O)C2C(=O)O` (some centres not stated) gave TexasRed fluor 18%, TRb-SRC2 inh inconclusive, GoLoco inh red 122%, RECQ1 inh-1 20µM*, BLM inh -5%, RECQ1 conf inconclusive and ADP FP counter 56%.
`COc1ccc(-c2cc(C3C4C=CCCC4(C)C(=O)N3Cc3ccccc3)ccc2F)cc1` (configuration not stated) gave TexasRed fluor -2%, TRb-SRC2 inh 3%, RECQ1 inh-1 inactive and BLM inh -5%.
O=C(CC1N=C2c3ccccc3N=C(SCc3ccc(Cl)cc3)N2C1=O)NCc1ccco1 (configuration not stated) was read as TexasRed fluor 3%, ERG-DNA inh 1%, TRb-SRC2 inh -17%, GoLoco inh red 7%, RECQ1 inh-1 inconclusive, BLM inh -14% and RECQ1 inh-2 inconclusive.
C=C[C@](C)(O)CCC1C(=C)CC(OC(C)=O)C2C(C)(C)CCCC12C (some centres not stated) was read as TexasRed fluor -2%, TRb-SRC2 inh 2%, GoLoco inh red -2%, RECQ1 inh-1 -13% and BLM inh -18%.
Screening COc1cc(O)c2c(c1)oc(=O)c1c3cc(O)c(O)cc3oc21 returned TexasRed fluor 35µM*[quencher], TRb-SRC2 inh inconclusive, RECQ1 inh-1 2.5µM*, BLM inh 13µM*, RECQ1 conf 14µM*, ADP FP counter 45µM* and RECQ1 inh-2 2.2µM*.
For COc1ccc(-n2c(O)c(/C=N/NS(=O)(=O)c3cc(C)ccc3C)c3ccccc3c2=O)cc1OC the results were TexasRed fluor 8%, ERG-DNA inh 132%, TRb-SRC2 inh 25%, GoLoco inh red 85%, RECQ1 inh-1 14µM*, BLM inh -17% and RECQ1 inh-2 50µM*.
`S=c1[nH]nc(-c2cc(-c3ccco3)[nH]n2)n1-c1ccccc1Cl` gave TexasRed fluor -14%, ERG-DNA inh -7%, TRb-SRC2 inh 5%, GoLoco inh red 23%, RECQ1 inh-1 7.9µM*, BLM inh 5%, RECQ1 conf 15%[114 µM] and ADP FP counter inconclusive.
`COC(=O)NC(/C(C(=O)OC)=C(\C)NCc1ccccc1)c1ccc(F)cc1` (configuration not stated) gave TexasRed fluor -16%[11.2 µM], TRb-SRC2 inh 10%[11.2 µM], RECQ1 inh-1 -1%[11.5 µM] and BLM inh -6%[12.4 µM].

Source: PubChem
